High-throughput results as filed in PubChem.
Hits are enriched below; roughly 19% of the tested compounds scored in any of these assays.
TDP1 cell CPT = DT40-hTDP1 cell growth loss with CPT; chicken DT40 Tdp1-/-;hTDP1 cells + 20 nM CPT, ATP luminescence, 48 h; Potency, µM (doses to about 46.2 µM), without a hit: at the highest dose activity change, negative = growth inhibition, hits mostly inhibitors; 420,000 tested, 12% active; AID 686979; also: potency is read from the fitted curve at half-maximal effect; nearly all actives have a fitted effect of over 55% in size
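Chicken DT40 Tdp1-/- cells stably complemented with human TDP1 were seeded at 400 cells/well in medium containing 20 nM camptothecin, exposed to pin-transferred compounds, and grown at 37 °C for at least 48 hr. Viability was read as ATP luminescence.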
IL1B secr inh = blocks inflammasome-driven IL-1 beta release; 360,000 tested, 4.7% active; AID 743279; activity change, % at 57.5 µM; THP-1 LPS/ATP IL-1B secretion, AlphaLISA, 16 h; stronger effect = lower value; in the data active = activity change below about -50%; inconclusive = mostly about -30% to -49%
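THP-1 cells pretreated 1 hr with compounds (up to 57.5 uM final), then stimulated with LPS (250 ng/mL final) plus ATP (1.25 mM final); secreted IL-1B measured by AlphaLISA after 16 hr, decreased signal indicating inhibition.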
HT1080-NT tox = kills 2HG-producing HT-1080-NT fibrosarcoma cells | AID 686970 | HT-1080-NT fibrosarcoma viability, CellTiter-Glo ATP luminescence, 48 h | Potency, µM (titrated, usually from 46.1 µM), without a hit: top-dose activity, negative = less viability, usual class: cytotoxic | 360,000 tested, 1.6% active;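 also: NT is the 2HG producing partner of a matched IDH1 knockdown line; potency is read from the fitted curve at half-maximal effect; 0% = DMSO-treated cells and -100% = media-only wells without cells; nearly all actives have a fitted effect of over 55% in size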
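HT-1080-NT fibrosarcoma cells (2HG-overproducing), 750 cells/well in RPMI with 5% FBS, dosed after 2 h and incubated 48 h at 37C. CellTiter-Glo luminescence normalized to DMSO and no-cell wells; concentration-response curves fitted and classed.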
DT40 TDP1 no CPT = qHTS for Inhibitors of human tyrosyl-DNA phosphodiesterase 1 (TDP1): qHTS in cells in absence of CPT | DT40 Tdp1-/- hTDP1 cells, no CPT, ATP luminescence, 48 h | Potency, µM (highest dose often 46.2 µM), for inactives: at the highest dose activity change, negative = growth inhibition, hits mostly inhibitors | 420,000 tested, 15% active | AID 686978, 2013; also: potency is read from the fitted curve at half-maximal effect; nearly all actives have a fitted effect of over 55% in size
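Seeded 400 DT40-hTDP1 cells/well (vehicle DMSO, no 20 nM CPT); pinned compounds; ≥48 hr at 37 °C; CellTiter-Glo luminescence as viability measure.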
HT1080 IDH1KD tx = kills HT-1080 cells with IDH1 knockdown | HT-1080 IDH1 knockdown viability, ATP luminescence, 48 h | Potency, µM (doses to about 46.1 µM), without a hit: at the top dose activity, negative = toxicity, actives largely listed as cytotoxic | 360,000 tested, 2% active | AID 686971;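 also: potency is read from the fitted curve at half-maximal effect; 0% = DMSO wells and -100% = cell-free medium wells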
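% activity derives from luminescence (CellTiter-Glo), normalised to DMSO and no-cell wells. HT-1080-IDH1KD cells, 750/well, had 48 h compound exposure at 37 °C.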
Numbers without * were called inactive; ? = inconclusive; nt = no result shown; [ ] = another dose, or the depositor's remark. Unless noted, calls follow the shape of the dose curve; as a rule, active = well fitted curve in the direction sought with a large enough effect; inconclusive = small, poorly fitted or top-dose-only effect, or another doubt; inactive = no such curve, though single readings can be large; an effect the other way counts as inactive or inconclusive. Unless noted, % is scaled to controls: 0 for no effect and ±100 for the full control effect.

SMILES	TDP1 cell CPT	IL1B secr inh	HT1080-NT tox	DT40 TDP1 no CPT	HT1080 IDH1KD tx
O=C(Cc1c[nH]c2ccccc12)N/N=C/c1ccc(F)cc1	16µM*	-15	-2%	21µM*	-7%
COC(=O)[C@H]1C[C@@]2(O)CN(S(=O)(=O)c3ccc(C)cc3)C[C@@]2(OC(=O)NC2CC2)C[C@H]1C(=O)OC	4%	9	12%	-27%	-2%
CCN1C(=O)[C@H]2[C@@H](c3ccc(OC)cc3)N[C@]3(CCCN(Cc4ccccc4)C3=O)[C@H]2C1=O	4%	17	7%	?	1%
O=c1c(C=NCC2CCCO2)c(-c2ccccc2)[nH]n1-c1ccc([N+](=O)[O-])cc1 (stereo not drawn)	?	-13	15%	?	18%
CN(C(=O)c1ccc(Cl)cc1)C1=CCCCC1CCC#N (stereo not drawn)	19%	0	-1%	?	0%
Cc1nc2cc(NCc3nc4ccccc4n3Cc3ccccc3)ccc2n1C	23µM*	-83*	?	?	?
CC(NC(=O)CCl)c1ccc(Cl)c(Cl)c1 (stereo not drawn)	16µM*	-103*	?	18µM*	16µM*
CCn1cnc2cc(NCc3ccc(OC)cc3)ccc21	-25%	1	-2%[9.24 µM]	?	10%
COc1ccc(C2=NOC(Cn3nc(-c4ccccc4)cc3C(=O)NCc3ccc(C)cc3)C2)cc1 (stereo not drawn)	-26%	0	0%	-14%	10%
COC(=O)N1CCC2(CCN(Cc3ccccc3OC)CC2)CC1	-1%	nt	nt	-4%	nt
CC(C)c1ccc(NC(=O)Nc2nc(C(N)COCc3ccccc3)cs2)cc1 (stereo not drawn)	16µM*	?	21µM*	15µM*	?
COc1ccc(OC)c(NC(=O)C2CCN(S(=O)(=O)c3c(C)noc3/C=C/c3ccc(C)cc3)CC2)c1	-22%	nt	nt	?	nt
COc1ccc(C2=NN(c3nc(-c4ccc(CNC(C)=O)cc4)cs3)C(c3ccco3)C2)cc1 (stereo not drawn)	21µM*	-18	-5%	18µM*	-3%
O=[N+]([O-])c1cccc(-c2nc3ccccc3s/c2=N/O)c1	-14%	-81*	?	?	?
CCOC(=O)N1CCc2c(sc3c2c(=O)n(CCc2ccccc2)c(=O)n3Cc2c(F)cccc2Cl)C1	?	nt	nt	26µM*	nt
C[N+]1(Cc2ccccc2)CCC(C(=O)OCC2CCCC2)CC1 (stereo not drawn)	?	nt	nt	21µM*	nt
CC(C)N(Cc1nc(-c2ccccc2)no1)C(=O)C(Cl)(Cl)Cl	3%	?	-5%	-28%	-3%
CC(=NOC(=O)c1ccc(I)cc1)c1nccs1	-14%	0	12%	-29%	13%
Cc1ccc(C(CC(=O)NCC2(c3ccccc3)CCCC2)c2ccccc2)c(O)c1 (stereo not drawn)	23µM*	nt	nt	16µM*	nt
CCCCOc1ccc(N(CC(=O)NCc2ccccc2)C(=O)c2csnn2)cc1	?	-9	-4%	16µM*	-16%
O=C(c1ccccc1)N1CCN(CC(O)COC2CCCCC2)CC1 (stereo not drawn)	2%	13	6%	-7%	6%
COc1ccc(NC(=O)Nc2sc(=S)n(C)c2C)cc1	?	-13	-12%	?	3%
O=C(CCCOc1ccccc1)Nc1ccc(Cl)c(S(=O)(=O)N2CCOCC2)c1	18µM*	?	-11%	16µM*	-13%
CCOc1ccc2nc(SCc3ccc(C(=O)OC)o3)[nH]c2c1	-5%	21	0%	?	15%
CCCc1nc(C)cc(N2CCN(c3ccccc3)CC2)n1	29µM*	-3	-5%	21µM*	0%
O=C(O)CCSCCCN1C(=O)c2cccc3cccc(c23)C1=O	-7%	-7	-2%	-6%	2%
COc1ccc(OC)c(/C=N/NC(=O)c2ccncc2)c1	25%	15	0%	-2%	10%
Cc1ccc(Cn2ccsc2=NC(=O)COC(=O)c2ccc(NC(=O)CC#N)cc2)cc1	?	-9	-8%	16µM*	-8%
